About 350 (32%) of roughly 1,100 compounds were called active. How the calls were made is not given here. Not all results are given here. A call without a number means that no potency is given here. Potency and affinity values are given separately.
Assay: CEM21 lymphoblast cell cytotoxicity, dose response, cytotoxicity control for viral fusion inhibitor project, CellTiter-Glo luminescence, cherry-picked (AID 652042)
Conditions: CEM21 cells viability, CellTiter-Glo ATP luminescence, 24 h; series mostly up to 35 µM

SMILES	activity change, negative = cytotoxicity
COc1ccc(S(=O)(=O)N2CCCCC2)cc1NC(=O)CCCOc1ccc(C)cc1	inactive
COc1ccc(S(=O)(=O)N2CCCCC2)cc1NC(=O)Cc1sc(C)nc1-c1ccc(F)cc1	inactive
COc1ccc(NC(=O)c2cc(CC(C)C)nc3ccccc23)cc1	inactive
CC[C@@]12C(=O)N(c3cccc(F)c3)C(=O)N1[C@H](c1ccc(Cl)cc1)[C@@H]1C(=O)N(C3CCCCC3)C(=O)[C@@H]12	inactive
Nc1ccc(-c2nc3ccc(C(=O)O)cc3s2)cc1	inactive
COc1ccccc1CNC(=O)C[C@H]1C[C@@H]2c3cc(NC(=O)c4cccnc4)ccc3O[C@@H]2[C@@H](CO)O1	inactive
COC(=O)c1c(C)oc(C)c1S(=O)(=O)NC(c1ccccc1)c1ccccc1	inactive
Cc1cc(C)n2nc(NCc3cccc(Br)c3)nc2n1	inactive
Cc1cc(Oc2ccc(C#N)cc2)nc(NCc2ccccc2)n1	inactive
COc1ccc(Nc2c(CCc3ccccc3)nc3nc(C)cc(C)n23)cc1	inactive
CCOc1ccc(C(C)=O)cc1COC(=O)c1ccccc1C(=O)N(C)Cc1ccccc1	inactive
Clc1ccc(OCCN2CCN(c3ncnc4sccc34)CC2)cc1	inactive
Cc1ccc(Cn2ncc3c(N4CCN(c5ccc(C)cc5)CC4)ncnc32)cc1	inactive
O=C(COC(=O)c1cccc(S(=O)(=O)N2CCOCC2)c1)NCc1ccccc1	inactive
CSc1ncccc1C(=O)OCC(=O)Nc1ccc(C)c(S(=O)(=O)N2CCOCC2)c1	inactive
COc1ccc(S(=O)(=O)Nc2ccc3c(c2)CC(=O)N([C@H](C)CO)C[C@H](C)[C@H](CN(C)S(=O)(=O)c2ccccc2)O3)cc1	inactive
Cc1noc(C)c1S(=O)(=O)N(C)C[C@H]1Oc2ccc(NC(=O)Nc3ccccc3)cc2CC(=O)N([C@H](C)CO)C[C@H]1C	inactive
C=CC[n+]1c(-c2ccc(OC)c(OC)c2)csc1NNC(=O)Nc1ccccc1	inactive
C=C1CCN([C@@H](CC(C)C)C(=O)Nc2ccc(OC)cc2)S(=O)(=O)c2ccccc21	inactive
Cc1nn(C)c(Cl)c1NC(=O)OCc1ccc(Cl)cc1Cl	inactive
O=C(Nc1ccc(Cl)cn1)C1CCCN1S(=O)(=O)c1cccc2ccccc12 (stereo unspecified)	inactive
CNc1nc2c(c(=O)n(C)c(=O)n2C)n1Cc1ccccc1	inactive

SMILES	activity change, negative = cytotoxicity
CC(Cl)=CCn1c(NCCc2ccccc2)nc2c1c(=O)n(C)c(=O)n2C	inactive
O=C(N[C@@H]1CC[C@H](CCNS(=O)(=O)c2ccc(F)cc2)O[C@@H]1CO)C1CC1	inactive
CCOC(=O)C1CCCN(Cc2nc(N)nc(Nc3ccc(OC)cc3)n2)C1 (stereo unspecified)	inactive
O=C(CN1C(=O)c2ccccc2S1(=O)=O)c1ccccc1Cl	inactive
C[C@H](CO)N1C[C@H](C)[C@H](CN(C)C(=O)Nc2ccccc2)Oc2c(NS(=O)(=O)c3ccc(F)cc3)cccc2C1=O	inactive
C[C@@H]1CN([C@H](C)CO)C(=O)c2cccc(NS(=O)(=O)c3ccc(Cl)cc3)c2O[C@H]1CN(C)CC1CCCCC1	inactive
C[C@H](CO)N1C[C@H](C)[C@H](CN(C)S(=O)(=O)c2ccc(F)cc2)Oc2ccc(NS(=O)(=O)c3ccccc3)cc2CC1=O	inactive
Cc1ccc(S(=O)(=O)Nc2ccc3c(c2)CC(=O)N([C@H](C)CO)C[C@H](C)[C@H](CN(C)S(=O)(=O)c2ccccc2)O3)cc1	inactive
C[C@H](CO)N1C[C@H](C)[C@H](CN(C)S(=O)(=O)c2ccccc2)Oc2ccc(NS(=O)(=O)c3ccc(F)cc3)cc2CC1=O	inactive
C[C@H]1CN([C@@H](C)CO)C(=O)c2cccc(NS(=O)(=O)c3ccc(Cl)cc3)c2O[C@@H]1CN(C)Cc1ccc(C(F)(F)F)cc1	inactive
C[C@@H]1CN([C@H](C)CO)C(=O)c2cccc(NS(=O)(=O)c3ccc(F)cc3)c2O[C@@H]1CN(C)Cc1ccc(C(F)(F)F)cc1	inactive
C[C@H]1CN([C@@H](C)CO)C(=O)c2cc(NS(C)(=O)=O)ccc2O[C@@H]1CN(C)Cc1ccc(Cl)c(Cl)c1	inactive
Clc1ccc2c(c1)C(C1=NCCN1)c1ccccc1CS2 (stereo unspecified)	inactive
C[C@@H]1CN([C@@H](C)CO)C(=O)c2cc(NC(=O)c3ccccc3)ccc2O[C@@H](C)CCCCO[C@H]1CN(C)Cc1ccc(C(=O)O)cc1	inactive
CC1CCC(NC(=O)CCn2ccc3cc(S(=O)(=O)N4CCCC4)ccc32)CC1 (stereo unspecified)	inactive
Cc1cc(C)c(S(=O)(=O)N2CCCCC2)cc1N(C)S(=O)(=O)c1ccc(Cl)cc1	inactive
CC(=O)C1=C(C)N(Cc2ccc(Br)cc2)C(=S)NC1c1cccc(Cl)c1 (stereo unspecified)	inactive
COc1ccc(C2=Nn3c(nnc3-c3ccncc3)SC2)cc1	inactive
C=CCN(Cc1ccc(OC)c(OC)c1)C(=O)c1cc2cc(F)ccc2[nH]1	inactive
COc1cccc(NC(=O)Nc2cccc(C(=O)O)c2)c1	inactive
COc1ccc(-c2noc(CCCC(=O)O)n2)cc1	inactive
CN(C)c1ccc(O)c2c1CC1CC3[C@@H](N(C)C)C(=O)C(C(N)=O)=C(O)[C@]3(O)C(=O)C1=C2O (stereo partly specified)	inactive

SMILES	activity change, negative = cytotoxicity
CC1(C)CC2CC(C)(CN2S(=O)(=O)c2cccc(C(=O)OCC(=O)NC(N)=O)c2)C1 (stereo unspecified)	inactive
COc1ccccc1C(=O)NC(CCSC)C(=O)N1CCN(C/C=C/c2ccccc2)CC1 (stereo unspecified)	inactive
CCCCCn1c(=O)[nH]c2cc(C(=O)N3CCN(Cc4ccc5c(c4)OCO5)CC3)ccc2c1=O	inactive
COCCn1c(=S)[nH]c2cc(C(=O)N3CCN(Cc4ccc5c(c4)OCO5)CC3)ccc2c1=O	inactive
NC(=O)c1sc2nc3c(c(-c4cccs4)c2c1N)CCCCC3	inactive
Cc1ccc(S(=O)(=O)N(C)C[C@@H]2Oc3ccc(NS(=O)(=O)c4c(C)noc4C)cc3CC(=O)N([C@H](C)CO)C[C@@H]2C)cc1	inactive
C[C@H]1CN([C@@H](C)CO)C(=O)c2c(c3ccccc3n2C)-c2ccccc2CO[C@H]1CN(C)C(=O)CCC(F)(F)F	inactive
C[C@H](CO)N1C[C@H](C)[C@H](CN(C)S(=O)(=O)c2ccccc2)Oc2ncc(/C=C/c3ccccc3)cc2C1=O	inactive
CCOC(=O)[C@@H]1[C@H]2COc3ccc(Br)cc3[C@@H]2N2C(=O)N(c3ccccc3)C(=O)[C@@]12C	inactive
Cc1cc(C(=O)NC2CCCc3c2cnn3-c2ccc(C(C)(C)C)cc2)nn1C (stereo unspecified)	inactive
CC(C)(C)c1ccc(-n2ncc3c2CCCC3NC(=O)CN2CCCC2=O)cc1 (stereo unspecified)	inactive
CCC12CN(S(=O)(=O)c3ccc(C)cc3)CC(CC)(CN(S(=O)(=O)c3ccc(C)cc3)C1)C2=O	inactive
O=C(C[C@@H]1C/C=C/CC[C@@H](Cc2ccc(F)cc2)C(=O)O[C@H](c2ccccc2)CNC1=O)NCCO	inactive
CC[C@@]12C(=O)N(c3ccc(C)cc3)C(=O)N1[C@H](c1ccc(OC)cc1)[C@@H]1C(=O)N(C(C)(C)C)C(=O)[C@@H]12	inactive
O=C(c1ccc2ncsc2c1)N1CCN(c2nc3ccccc3s2)CC1	inactive
Cc1cc(CSc2ccccc2)ccc1NC(=O)c1ccc(CN2CCOCC2)cc1	inactive
CCCOc1ccc2ccccc2c1/C=N/n1cnnc1	inactive
CS(=O)(=O)N1CCN(c2ccccc2NC(=O)C(c2ccccc2)c2ccccc2)CC1	inactive
COC(=O)C[C@H]1C=C[C@H](NC(=O)c2ccccn2)[C@@H](CO)O1	inactive
C[C@@H]1CNC(=O)c2c(C(=O)N3CCN(c4ccccc4)CC3)ncn21	inactive
O=C(N(Cc1ccccc1)c1ccccn1)C12CC3CC(CC(C3)C1)C2	inactive
CCNC1CCC(Nc2ccnc3cc(Cl)ccc23)CC1 (stereo unspecified)	inactive

SMILES	activity change, negative = cytotoxicity
O=C(Nc1cccc(F)c1)c1cc(S(=O)(=O)N2CCC(C(=O)O)CC2)ccc1F	inactive
CC(C)OCCCn1c(=S)[nH]c2ccc(N3CCOCC3)cc2c1=O	inactive
Cc1ccc(C(=O)CN2C(=O)c3ccccc3S2(=O)=O)cc1	inactive
O=C(Nc1ccccc1N1CCN(C(=O)c2ccccc2)CC1)c1ccc(Br)o1	inactive
O=C(c1ccc(S(=O)(=O)Nc2ccc(F)cc2)cc1)N1CCN(C(=O)c2ccco2)CC1	inactive
CCOC(=O)c1cccc(NS(=O)(=O)c2ccc(NC(C)=O)cc2)c1	inactive
COc1cc2c(c(OCC(=O)NC(C)C)c1)C(=O)O[C@@H](C)CCCC(=O)CCCCC2	inactive
Nc1c(Cl)cc2c(c1Oc1ccccc1)C(=O)c1ccccc1C2=O	inactive
CN(Cc1cccs1)c1ncnc2sccc12	inactive
C[C@@H]1CN([C@H](C)CO)C(=O)c2cccc(NC(=O)c3ccncc3)c2O[C@H]1CN(C)CC1CCCCC1	inactive
C[C@@H]1CN([C@H](C)CO)C(=O)c2cccc(NC(=O)c3ccncc3)c2O[C@@H]1CN(C)Cc1ccc(C(=O)O)cc1	inactive
C[C@H]1CN([C@@H](C)CO)C(=O)c2cccc(NC(=O)c3ccncc3)c2O[C@@H]1CN(C)C(=O)Nc1cccc2ccccc12	inactive
C[C@@H]1CN([C@H](C)CO)C(=O)c2cccc(NC(=O)C3CCCCC3)c2O[C@H]1CN(C)Cc1ccccc1	inactive
CC(C)(C)c1ccc(-c2noc(CCC(N)=O)n2)cc1	inactive
CCOc1ccc(N(CC(=O)NCCSCc2ccc(Cl)cc2)S(C)(=O)=O)cc1	inactive
CCCN(CC(=O)Nc1ccccc1OC)C(=O)c1cccc(S(=O)(=O)NCc2ccccc2)c1	inactive
Cc1n[nH]c(C)c1S(=O)(=O)N(CC(=O)NC1CCCC1)c1ccc(C(C)C)cc1	inactive
COc1ccc(Cl)cc1NC(=O)CN(C1CCCCC1)S(C)(=O)=O	inactive
C#CCn1c(=O)c2c(ncn2C)n(C)c1=O	inactive
C=C1CCN([C@H](C(=O)OCc2cccc(C)c2)C(C)C)S(=O)(=O)c2ccccc21	inactive

— PubChem BioAssay AID652042 (Broad Institute, 2013)
